Test system: Vero E6 infected with SARS-CoV-2
Assay: inhibition of SARS-CoV-2 cytopathic effect; higher = more antiviral protection, active = above 15
Details: 48 h

Measured: inhibition of SARS-CoV-2 cytopathic effect

O=C(Nc1ccccc1C(=O)NC1CCCCNC1=O)c1cc2ccccc2s1 (stereo not given)
inactive: 1 nM -1.69% | 8.33 nM -3.72% | 100 nM -3.22% | 833.33 nM -1.52% | 10000 nM -0.14%

O=C(NCC1(N2CCN(c3ccccc3)CC2)CCOCC1)c1cccnc1Sc1ccccc1
inactive: 1 nM -0.72% | 8.33 nM 1.47% | 100 nM 1% | 833.33 nM -2.18% | 10000 nM 0.86%

O=C1c2c(O)cccc2C([C@@H]2O[C@H](CO)[C@@H](O)[C@H](O)[C@H]2O)c2cc(CO)cc(O)c21 (stereo not given in full) [aloin]
inactive: 1 nM -0.62% | 8.33 nM 0.1% | 100 nM -0.43% | 833.33 nM 1.27% | 10000 nM 1.29%

CC(=O)/N=c1/sc(S(N)(=O)=O)nn1C [methazolamide]
inactive: 1 nM 2.05% | 8.33 nM 1.62% | 100 nM -1.26% | 833.33 nM -0.76% | 10000 nM 1.82%

CC(=O)NCCCS(=O)(=O)O [acamprosate]
inactive: 1 nM -2.95% | 8.33 nM 1.47% | 100 nM -2.01% | 833.33 nM -3.15% | 10000 nM -1.78%

CCC/N=C1\S/C(=C\c2ccc(OC[C@H](O)CO)c(Cl)c2)C(=O)N1c1ccccc1C [ponesimod]
inactive: 1 nM -1.82% | 8.33 nM -0.6% | 100 nM -2.77% | 833.33 nM -2.51% | 10000 nM -0.58%

CC(=O)O[C@H]1CC[C@@]2(C)C(=CC[C@@H]3[C@@H]2CC[C@]2(C)C(c4cccnc4)=CC[C@@H]32)C1 [abiraterone-acetate]
inactive: 1 nM -0.73% | 8.33 nM 0.99% | 100 nM -0.37% | 833.33 nM -1.43% | 10000 nM -0.75%

CCCn1c(=O)[nH]c(=O)c2nc[nH]c21 [enprofylline]
inactive: 1 nM 0.79% | 8.33 nM 0.93% | 100 nM 1.89% | 833.33 nM 1.3% | 10000 nM 4.03%

CCOc1ccccc1OCC1CNCCO1 (stereo not given) [viloxazine]
inactive: 1 nM 5.7% | 8.33 nM 7.03% | 100 nM 7.67% | 833.33 nM 2.71% | 10000 nM 3.05%

COC(=O)N[C@H](C(=O)N1CCC[C@H]1c1nc(-c2ccc3c(c2)O[C@@H](c2ccccc2)n2c-3cc3cc(-c4c[nH]c([C@@H]5CCCN5C(=O)[C@@H](NC(=O)OC)C(C)C)n4)ccc32)c[nH]1)C(C)C [elbasvir]
inactive: 1 nM 1.03% | 8.33 nM 1.52% | 100 nM 0.09% | 833.33 nM -1.19% | 10000 nM -4.27%

CC(C)N(CCNC(=O)CN1CCCC1=O)C(C)C [pramiracetam]
inactive: 1 nM -3.32% | 8.33 nM -1.27% | 100 nM 0.57% | 833.33 nM 3.04% | 10000 nM 0.12%

From the supplement of paper PMC13380429
